# HT1080-NT tox = kills 2HG-producing HT-1080-NT fibrosarcoma cells. Potency, µM (highest dose often 46.1 µM), inactives show top-dose activity, negative = less viability, hits mostly cytotoxic. 360,000 compounds, 1.6% hits. AID 686970. HT-1080-NT fibrosarcoma viability, CellTiter-Glo ATP luminescence, 48 h;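 also: NT is the 2HG producing partner of a matched IDH1 knockdown line; potency is read from the fitted curve at half-maximal effect; 0% = DMSO-treated cells and -100% = media-only wells without cells; nearly all actives have a fitted effect of over 55% in size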
#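 Toxicity toward the 2HG-producing NT line was scored as %Activity, normalised to DMSO and no-cell wells, from CellTiter-Glo luminescence after 48 hours' treatment.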
# HT1080 IDH1KD tx = toxicity to HT-1080 IDH1 knockdown cells (counter line); HT-1080 IDH1 knockdown viability, ATP luminescence, 48 h; Potency, µM (highest dose often 46.1 µM), for the others: at the highest dose activity, negative = toxicity, actives largely listed as cytotoxic; 360,000 compounds, 2% hits;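 also: potency is read from the fitted curve at half-maximal effect; 0% = DMSO wells and -100% = cell-free medium wells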
#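 CellTiter-Glo luminescence after 48 h compound exposure at 37 degrees C of IDH1-knockdown HT-1080 cells in 5% FBS RPMI. %Activity scaled between DMSO wells and cell-free media wells, with curves fitted and assigned curve classes.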
# DT40 TDP1 no CPT = qHTS for Inhibitors of human tyrosyl-DNA phosphodiesterase 1 (TDP1): qHTS in cells in absence of CPT; AID 686978, 2013; 420,000 compounds, 15% hits; DT40 Tdp1-/- hTDP1 cells, no CPT, ATP luminescence, 48 h; Potency, µM (doses to about 46.2 µM), for inactives: top-dose activity change, negative = growth inhibition, usual class: inhibitors; also: potency is read from the fitted curve at half-maximal effect; nearly all actives have a fitted effect of over 55% in size
#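 A cellular qHTS used chicken DT40 cells lacking endogenous Tdp1 but carrying stably transfected human TDP1. Compounds were applied without camptothecin, and cell growth kinetics were judged by ATP-dependent luminescence after ≥48 hr.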
# IL-1B inflam inh = inhibitors of inflammasome signaling (IL-1 beta secretion). THP-1 LPS/ATP IL-1B secretion, AlphaLISA, 16 h; hits give low values. activity change, % at 57.5 µM. 360,000 compounds, 4.7% hits. AID 743279; in the data active = activity change below about -50%; inconclusive = mostly about -30% to -49%
#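 THP-1 cells pretreated 1 hr with compounds (up to 57.5 uM final), then stimulated with LPS (250 ng/mL final) plus ATP (1.25 mM final); secreted IL-1B measured by AlphaLISA after 16 hr, decreased signal indicating inhibition.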
# DT40 TDP1 CPT = DT40-hTDP1 cell growth loss with CPT. AID 686979. Potency, µM (series often up to 46.2 µM), for inactives: at the top dose activity change, negative = growth inhibition, usual class: inhibitors. chicken DT40 Tdp1-/-;hTDP1 cells + 20 nM CPT, ATP luminescence, 48 h. 420,000 compounds, 12% hits; also: potency is read from the fitted curve at half-maximal effect; nearly all actives have a fitted effect of over 55% in size
#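 Cell growth measured by CellTiter-Glo luminescence after a minimum 48 h, 37 C compound exposure with 20 nM CPT in Tdp1-knockout DT40 cells stably expressing hTDP1, seeded 400/well; qHTS titration format.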
# Active calls of the source: *; ? = inconclusive; . = no result given; [ ] = dose if it differs, or a comment. The list is not random: actives were taken first. Their share in the collection is about 19%. Unless noted, calls follow the shape of the dose curve; as a rule, active = well fitted curve in the direction sought with a large enough effect; inconclusive = small, poorly fitted or top-dose-only effect, or another doubt; inactive = no such curve, though single readings can be large; an effect the other way counts as inactive or inconclusive. Unless noted, % is scaled to controls: 0 for no effect and ±100 for the full control effect.
SMILES,HT1080-NT tox,HT1080 IDH1KD tx,DT40 TDP1 no CPT,IL-1B inflam inh,DT40 TDP1 CPT
CON(C)C(=O)CC(CN(Cc1ccccc1)C(=O)OC(C)(C)C)c1ccc(Cl)cc1 (configuration not stated),-24%,-26%,?,-61*,23µM*
N=C1/C(=C/c2cccn2Cc2ccc(Cl)cc2)C(=O)N=C2SC=CN12,16µM*,21µM*,?,10,-13%
C=COCCCNc1ncnc2sc(-c3ccccc3)cc12,-8%,-18%,15µM*,-9,16µM*
COc1ccc(C(C)=O)cc1Cn1nnc(-c2ccccc2Br)n1,-5%,-1%,-2%,30,-21%
COc1ccccc1-c1cnc(C(O)c2cc(Cl)cc(Cl)c2)[nH]1 (configuration not stated),2%,?,?,-5,21µM*
CCOc1ccc(C(=O)Nc2cccc3ncccc23)cc1Cl,10%,-12%,?,8,23µM*
c1ccc(-c2nc(-c3cccs3)[nH]c2-c2ccccc2)cc1,2%,-29%,?,-3,?
C/C=C/c1cccc(-c2nc(C(=O)N3CCOCC3)cc3c2[C@H](CCO)N(C(=O)NC(C)C)C3)c1,11%,24%,-19%,-19,-15%
Cc1cccc(NC(=O)CC2SC(=O)N(c3ccccc3)C2=O)c1 (configuration not stated),3%,10%,5.2µM*,8,4.6µM*
COc1ccc(N2CCN(S(=O)(=O)c3cc4c(cc3C)N(C(C)=O)CCO4)CC2)cc1,3%,2%,-21%,43,-24%
CSCCOC(=O)C1=C(C)NC(=O)CC1c1ccccc1Cl (configuration not stated),-4%,-2%,?,0,?
CCCCCCN1C[C@@H](n2cc(-c3ccc(F)cc3)nn2)[C@H](O)C[C@@H]1c1ccc(Cl)cc1,8%,7%,12µM*,-18,12µM*
CCn1cc(C(=O)N2CCN(c3ccccc3)CC2)c(=O)c2cc(S(=O)(=O)N(C)C3CCCCC3)ccc21,.,.,-26%,.,-9%
O=C(N/N=C/c1ccc([N+](=O)[O-])o1)C(=O)Nc1ccc(C(=O)O)cc1,-17%,9%,-14%,18,-24%
Cc1c(C(=O)N2CCN(C)CC2)sc2ncnc(NCC3(c4ccccc4)CCOCC3)c12,.,.,-13%,.,-22%
COc1ccc(C(=O)NCc2ncccc2C)cc1OC1CCN(C(C)=O)CC1,10%,9%,-2%,4,1%
CCCCCNc1ncnc2c(C)[nH]nc12,-7%,-20%,23µM*,68,15µM*
COc1cccc(-c2ccc(NC(=O)C3CCCN(CCCn4nc(C)cc4C)C3)cc2)c1 (configuration not stated),?,?,?,-4,18µM*
OC(COc1ccc(Cl)cc1)CN1CCN(c2ccccn2)CC1 (configuration not stated),6%,2%,?,-8,-16%
CSc1nc(N)c(C#N)c(-c2ccc(Cl)cc2)c1C#N,?,?,16µM*,-4,-18%
Cc1ccc(NC(=O)NC2CCCCCCC2)cc1,16%,3%,-5%,?,-6%
O=C(Nc1ccc([N+](=O)[O-])cc1)NN1CCCCCC1,-1%,1%,15µM*,-99*,23µM*
CC(/C=C/c1ccco1)=N\NC(=O)CNc1cccc(C)c1,8%,1%,2%,3,9%
CN(C(=O)COC(=O)Cc1ccc(Br)cc1)c1c(N)n(Cc2ccccc2)c(=O)[nH]c1=O,2%,0%,?,-10,-27%
CC(NC(=O)[C@H](C)NC(=O)[C@@H]1CSC2c3ccccc3C(=O)N21)c1ccccc1 (some centres not stated),-1%,2%,8%,17,-30%
SMILES,HT1080-NT tox,HT1080 IDH1KD tx,DT40 TDP1 no CPT,IL-1B inflam inh,DT40 TDP1 CPT
CCCCS(=O)(=O)c1nc(-c2ccc(Br)cc2)cc(-c2ccccc2)c1C#N,.,.,2.6µM*,.,3.7µM*
O=C(OCC1(COC(=O)c2cccnc2)CCCC(COC(=O)c2cccnc2)(COC(=O)c2cccnc2)C1O)c1cccnc1,.,.,12%,.,2%
CCN(CC(=O)Nc1cccc(OC)c1)C(=O)C1CC(=O)N(Cc2ccccc2Cl)C1 (configuration not stated),-5%,-7%,-19%,-19,-16%
OC(COc1cc(Cl)c(Cl)cc1Cl)CN1CCN(c2ncccn2)CC1 (configuration not stated),7%,-1%,?,-16,18µM*
CCCCOc1ccc(CSCCN=C(N)N)cc1,?,26µM*,4.6µM*,-81*,?
O=C(Cc1ccccc1)Nc1nc(-c2ccc(F)c(F)c2)cs1,1%,0%,?,-14,1.8µM*
COc1ccc(CCn2c(=O)c3cccnc3n(CC(=O)Nc3cccc(C)c3)c2=O)cc1OC,.,.,-13%,.,-15%
CCCCCC[n+]1ccccc1/C=C/c1ccc(N(C)C)cc1,7.3µM*,1.2µM*,0.052µM*,?,0.058µM*
NC(=S)N/N=C/c1ccc(-c2cccc([N+](=O)[O-])c2)o1,-2%,3%,3.7µM*,-5,5.2µM*
COc1ccc(/C=N/Nc2cc(C)nc3c(C)cccc23)cc1,?,?,21µM*,?,?
Cc1ccc(NC(=O)c2ccc3snnc3c2)cc1Cl,.,.,-16%,.,-10%
CCOC(=O)CN=C1CC(C)(C)CC2=C1Sc1ncnc(N(C)C)c1N2,6%,?,23µM*,28,13µM*
Cc1cc(Br)cc(C)c1NC(=O)c1sc2ncn(Cc3cccc(F)c3)c(=O)c2c1C,.,.,18µM*,.,16µM*
COc1ccc(/C=N/NC(=O)COc2ccc3ccccc3c2)c(C(=O)O)c1OC,12%,9%,?,-11,16µM*
CC(=O)N1CCCc2cc(S(=O)(=O)N3CCCCC3)ccc21,.,.,-21%,.,-7%
Cc1ccc2c(c1)c1c(n2CC(O)Cn2nc(C)c(Br)c2C)CCCC1 (configuration not stated),?,?,16µM*,-21,?
CC1=C(C(=O)NCc2cccc(F)c2)C2(CCCCC2)OC1=O,.,.,-14%,.,-25%
COc1ccc2c(Cl)c(C(=O)N/N=C/c3ccc4c(c3)OCO4)sc2c1,24%,8%,?,-1,?
COC1=CC(=O)c2c(ccc3ncnc(N)c23)C1=O,4.1µM*,2.9µM*,0.29µM*,-112*,0.21µM*

# Screening data as filed in PubChem BioAssay.
